Drawing on PubChem BioAssay (NCATS), this text covers Potency for 40 molecules.

Inconclusive results are not listed. Where a call stands in place of a potency, no number is given. Activity calls are given as the source filed them. The call rests on the fitted dose curve; in most records, active means well fitted inhibition curve with a large enough effect; inconclusive means small, poorly fitted or top-dose-only effect; inactive means no such curve, though single readings can be large or run the other way. Where a SMILES comes first, the peptide text is derived from it. The star is where a group is joined. PhAc = O=C(Cc1ccccc1)*
Potency means the concentration at half of the fitted maximal effect.

Sequence of Cytochrome P450 3A7 (Homo sapiens) (P24462 whole entry, looked up): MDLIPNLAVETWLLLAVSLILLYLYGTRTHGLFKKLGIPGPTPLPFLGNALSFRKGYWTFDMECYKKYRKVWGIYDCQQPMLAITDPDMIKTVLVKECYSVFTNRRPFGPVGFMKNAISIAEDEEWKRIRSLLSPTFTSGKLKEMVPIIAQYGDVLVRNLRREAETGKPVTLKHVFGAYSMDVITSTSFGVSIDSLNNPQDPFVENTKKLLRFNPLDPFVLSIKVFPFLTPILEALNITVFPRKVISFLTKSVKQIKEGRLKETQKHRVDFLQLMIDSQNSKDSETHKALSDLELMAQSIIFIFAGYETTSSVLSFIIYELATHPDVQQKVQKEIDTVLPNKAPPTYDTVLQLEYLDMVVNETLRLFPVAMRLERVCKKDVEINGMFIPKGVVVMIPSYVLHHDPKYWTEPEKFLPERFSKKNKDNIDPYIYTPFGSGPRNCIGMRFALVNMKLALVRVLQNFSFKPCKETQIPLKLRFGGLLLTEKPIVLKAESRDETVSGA

This assay concerns the target Cytochrome P450 3A7 (Homo sapiens) (UniProt P24462). Briefly: Cytochrome P450 family 3 subfamily A member 7 (CYP3A7) small molecule antagonists: luciferase biochemical qHTS assay (AID 1963596). Further: nearly all actives have a fitted effect of over 40% in size. Particulars: P450-Glo CYP3A7 enzyme luminescence, 1 h; series mostly up to 57.4 µM. In outline:
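P450-Glo luminescent assay: CYP3A7 enzyme converts a proluciferin substrate to luciferin, detected by luciferase reagent; light proportional to activity. Compounds in DMSO preincubated 10 min with enzyme-substrate mix at room temperature, then NADPH regeneration added for 1 h.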
(In general: In qHTS, concentration-response curves come from the screen itself.)
Take `C/C=C/C=C/C(=O)O`: the Potency result was “inactive”. As for `Cn1nnc(-c2ccc(-c3ccc(N4C[C@H](CO)OC4=O)cc3F)cn2)n1`, the Potency result is “inactive”. In the case of `C=CCCCCCCCCC(=O)OC`, the Potency result was “inactive”. For the molecule `O=c1c(-c2ccccc2)c1-c1ccccc1`, the Potency entry was “inactive”.

`O=C(Nc1ccc([N+](=O)[O-])cc1)Nc1ccc([N+](=O)[O-])cc1`: the Potency entry was “inactive”. Regarding `COc1ccc(-c2nc(-c3ccc(-c4cccc(Cl)c4)o3)[nH]c2-c2ccc(OC)cc2)cc1`, the Potency entry was “inactive”. Consider `COc1ccccc1C(=O)Nc1cccc(NC(=O)c2cccc(C)c2)c1`, for which the Potency result is “inactive”. The result for `CCC(Cc1c(I)cc(I)c(O)c1I)C(=O)O` (stereo not given) reads 16.9 µM (active); that for `NC[C@H]1CCC[C@@H](CNC(=O)[C@@H](Cc2c[nH]c3ccccc23)NC(=O)N2CCC3(C=Cc4ccccc43)CC2)C1`, “inactive”; that for `C=CS(=O)(=O)O`, “inactive”. Take `O=C(OCCO)c1ccccc1O`: the Potency result was “inactive”. As for `COc1ccc(CNC(=O)c2nc(SCc3ccccc3F)ncc2Cl)cc1`, the Potency result was “inactive”.

Turning to `O=C(O)CCC(=O)C(=O)O`, the Potency result was “inactive”. Under `Cc1ccc(C)c(NC(=O)Cn2cc(C(=O)c3ccco3)c3ccccc32)c1` stands “inactive”. Regarding `Cc1cc(CC(=O)O)n(C)c1C(=O)c1ccc(Cl)cc1`, the Potency result is “inactive”. Under `CC(C)C[C@H](NC(=O)CNC(=O)[C@H](Cc1ccc(O)cc1)NC(=O)[C@H](CO)NC(=O)[C@H](Cc1c[nH]c2ccccc12)NC(=O)[C@H](Cc1cnc[nH]1)NC(=O)[C@@H]1CCC(=O)N1)C(=O)N[C@@H](CCCN=C(N)N)C(=O)N1CCC[C@H]1C(=O)NCC(N)=O` (stereo in doubt) stands “inactive”; under `CCc1ccc(CNC(=O)C2CCCN(c3nnc(C)c4c(C)n(-c5ccccc5)nc34)C2)cc1` (stereo not given), 2.82 µM (active).

On to `CC(C)(F)C[C@@H](N[C@@H](c1ccc(-c2ccc(S(C)(=O)=O)cc2)cc1)C(F)(F)F)C(=O)NC1(C#N)CC1`, for which the Potency result is “inactive”. For the molecule `Cc1cc(NC(=O)Nc2ccc(F)c(F)c2)n(-c2ccccc2)n1`, the Potency entry was “inactive”. Turning to `COC(=O)CCC[N+](C)(C)C`, the Potency result is “inactive”. Take `CCC(O)c1ccccc1` (stereo not given): the Potency result is “inactive”. The result for `O=C(O)c1cc(O)c2c(O)c3c(O[C@@H]4O[C@H](CO)[C@@H](O)[C@H](O)[C@H]4O)cccc3c(-c3c4cc(C(=O)O)cc(O)c4c(O)c4c(O[C@@H]5O[C@H](CO)[C@@H](O)[C@H](O)[C@H]5O)cccc34)c2c1` reads “inactive”; that for `O=C(O)c1cccc(-c2ccc(-c3cn(C(=O)N4CCCCC4Cc4ccccc4)nn3)cc2)c1` (stereo not given), “inactive”.

Consider `COC(=O)CCC(=O)CN`, for which the Potency result is “inactive”.

Consider `Cc1cccc(C#Cc2cc(F)cc(C#N)c2)n1`, for which the Potency result was “inactive”. As to `Cc1cccc(C)c1NC(=O)C(C)N` (stereo not given), the Potency result is “inactive”. The result for `Cc1cc(N)c2cc(NC(=O)Nc3ccc4nc(C)cc(N)c4c3)ccc2n1` reads “inactive”; that for `CCCCCCCCNC(C)C(O)c1ccc(SC(C)C)cc1` (stereo not given), “inactive”. Under `CCOC(=O)CNC(=O)[C@@H]1CCCN1C(=O)Cc1ccccc1` (PhAc-Pro-Gly-OEt) stands “inactive”; under `CCCCC(O)c1ccccc1` (stereo not given), “inactive”; under `CCc1ccc(C2=CC(c3c(F)cccc3Cl)n3c(nc4ccccc43)N2)cc1` (stereo not given), “inactive”.

In the case of `NC(=O)OCC(O)COc1ccc(Cl)cc1` (stereo not given), the Potency result was “inactive”. Consider `O=C(NC1CCC1)c1ccc(C#Cc2cccc(F)c2)nc1`, for which the Potency result is “inactive”. Consider `COc1ccccc1Nc1nc(-c2ccccc2F)nc2ccccc12`, for which the Potency result was “inactive”. As for `CC(C)(C)CCN1C[C@@H]2C(CNC(=O)c3cc(Cl)cc(Cl)c3)[C@@H]2C1` (stereo not given in full), the Potency entry is “inactive”.

Take `Cc1cc(C)cc(NC(=O)CSc2c(C(C)C)cnc3c2c(=O)n(C)c(=O)n3C)c1`: the Potency result was “inactive”.

Consider `Nc1c(CC(=O)O)cccc1C(=O)c1ccccc1`, for which the Potency result was “inactive”. Consider `CCn1c(N)c(C(=O)NC)c(=O)c2ccc(C#C[C@@](C)(O)COC)nc21`, for which the Potency result is “inactive”.

As to `NC(=O)c1cccc2cn(-c3ccc(C4CCCNC4)cc3)nc12` (stereo not given), the Potency entry is “inactive”. Under `Cc1c(C)c2c(c(C)c1OC(=O)CCC(=O)O)CC[C@@](C)(CCC[C@H](C)CCC[C@H](C)CCCC(C)C)O2` stands “inactive”.
